Assay results published in publication PMC12670160, “A drug-repurposing screen of FDA- and EMA-approved drugs identifies two NF-κB inhibitors active against eumycetoma” (Journal of Antimicrobial Chemotherapy, 2025).
Structures can show the parent of a compound that is named as a salt. Out of some 5,300 compounds screened, about 130 (2.5%) showed an effect of 50% or more. The full list was thinned out, with strong results kept by preference.

system: M. mycetomatis strain mm55; conditions: primary screen, metabolic activity vs growth control; 96 h, 2 µM; inhibitor

Compared with `Cc1c(N)nc([C@H](CC(N)=O)NC[C@H](N)C(N)=O)nc1C(=O)N[C@H](C(=O)N[C@H](C)[C@@H](O)[C@H](C)C(=O)N[C@H](C(=O)NCCc1nc(-c2nc(C(=O)NCCCNCCCCN)cs2)cs1)[C@@H](C)O)[C@@H](O[C@@H]1O[C@@H](CO)[C@@H](O)[C@H](O)[C@@H]1O[C@@H]1O[C@H](CO)[C@@H](O)[C@H](OC(N)=O)[C@@H]1O)c1cnc[nH]1` [ONC0002990, bleomycetin], `Cc1c(N)nc([C@H](CC(N)=O)NC[C@H](N)C(N)=O)nc1C(=O)N[C@H](C(=O)N[C@H](C)[C@@H](O)[C@H](C)C(=O)N[C@H](C(=O)NCCc1nc(-c2nc(C(=O)NCCC[S+](C)C)cs2)cs1)[C@@H](C)O)[C@@H](O[C@@H]1O[C@@H](CO)[C@@H](O)[C@H](O)[C@@H]1O[C@H]1O[C@H](CO)[C@@H](O)[C@H](OC(N)=O)[C@@H]1O)c1c[nH]cn1` [ONC0004316, bleomycin sulfate] is higher in “% viability” value: 3.217% for the first, 4.137% for the second.

First: CO/N=C(/C(=O)NC1C(=O)N2C(C(=O)O)=C(C[N+]3(C)CCCC3)CSC12)c1csc(N)n1 (centres unmarked) [ONC0000506, cefepime hydrochloride]
Second: NC(=O)c1cc[n+](CC2=C(C(=O)O)N3C(=O)[C@@H](NC(=O)Cc4cccs4)[C@H]3SC2)cc1 [ONC0005624, cefalonium]
The “% viability” value of the first is lower: 66.95% for the first, 95.75% for the second.

Compared with `CC(=O)OCC(=O)[C@@]1(O)[C@@H](C)CC2C3CCC4=CC(=O)C=C[C@]4(C)[C@@]3(F)[C@@H](O)C[C@@]21C` (some centres unmarked) [ONC0004050, betamethasone acetate], `C[C@]12C=CC(=O)C=C1CCC1C2[C@@H](O)C[C@@]2(C)C1CC[C@]2(O)C(=O)COC(=O)CCC(=O)O` (some centres unmarked) [ONC0004028, prednisolone hemisuccinate] is lower in “% viability” value: 111.9% for the first, 62.59% for the second.

First: O=CN1CCC(C(=O)NCCN2CCC(=C3c4ccccc4C=Cc4ccccc43)CC2)CC1 [ONC0001856, at1015]
Second: COc1cc2nc(N3CCCN(C)CC3)nc(NC3CCN(Cc4ccccc4)CC3)c2cc1OC [ONC0004534, bix 01294]
The “% viability” value of the first is higher: 84.57% for the first, 44.63% for the second.

First: N#Cc1ccc(N2NC3=C(CCc4cc(C(=O)O)ccc43)[C@@H]2C2CCCC2)cc1Cl [ONC0002131, pf03882845]
Second: CCOc1cccc(NC(=O)c2ccc(N3CCCC3)c(C(F)(F)F)c2)c1 [ONC0001854, epptb]
The “% viability” value of the first is lower: 78.15% for the first, 85.67% for the second.

Going from `O=C(Nc1cccc(Cl)c1)c1ccccn1` [ONC0004653, vu 0364770] to `OCCCNc1cc(-c2ccnc(Nc3cccc(Cl)c3)n2)ccn1` [cgp60474], the “% viability” value falls from 68.57% to 9.09%.

First: COc1ccc(Nc2nccc(NCCO)n2)cc1 [ONC0000720, cardiogenolc]
Second: COc1ccc2c(NC(=O)Nc3cccc(C(F)(F)F)n3)ccnc2c1 [ONC0002529, a1070722]
The “% viability” value of the first is higher: 79.31% for the first, 76.76% for the second.

Going from `CC(C)[C@H](N)C(=O)OCCOCn1cnc2c(=O)[nH]c(N)nc21` [ONC0004144, valacyclovir hydrochloride] to `Cc1nc2ccc(CN(C)c3ccc(C(=O)N[C@@H](CCC(=O)O)C(=O)O)s3)cc2c(=O)[nH]1` [ONC0004884, raltitrexed tomudex], the “% viability” value rises from 101.2% to 134.6%.

Compared with `O=c1[nH]ccc2cc(OC3CCNCC3)ccc12` [ONC0001198, sar407899 hydrochloride], `CN1CCN2c3c(cccc31)[C@@H]1CN(CCCC(=O)c3ccc(F)cc3)CC[C@@H]12` [ONC0001244, lumateperone tosylate] is lower in “% viability” value: 94.6% for the first, 56.09% for the second.

Going from `O=C(CC1CC(c2ccc(F)cc2F)=NO1)N1CCOCC1` (centres unmarked) [ONC0000237, cpsi1306] to `CCn1c(-c2nonc2N)nc2cnc(Oc3cccc(NC(=O)c4ccc(OCCN5CCOCC5)cc4)c3)cc21` [ONC0002474, gsk269962], the “% viability” value falls from 89.07% to 46.2%.

Going from `O=C1CN(/N=C/c2ccc(-c3ccc([N+](=O)[O-])cc3)o2)C(O)=N1` [ONC0003073, dantrolene] to `O=C(O)/C(Cc1ccccc1[N+](=O)[O-])=N/Nc1nc(-c2ccc(Cl)c(Cl)c2)cs1` [ONC0005147, 4egi1], the “% viability” value falls from 104.9% to 73.1%.

Going from `COC(=O)[C@@]12OC[C@]34[C@H]([C@@H](O)[C@@H]1O)[C@@]1(C)CC(=O)C(O)=C(C)[C@@H]1C[C@H]3OC(=O)[C@H](OC(=O)/C=C(\C)C(C)C)[C@@H]24` [ONC0001105, bruceantin] to `CN(C)[C@@H]1C(=O)C(C(N)=O)C(=O)[C@@]2(O)C(=O)C3C(=O)c4c(O)cccc4[C@@](C)(O)[C@H]3C[C@@H]12` (some centres unmarked) [ONC0000563, tetracycline hydrochloride], the “% viability” value rises from 72.53% to 113.1%.

First: COc1cc2c(NC3CCN(C)CC3)nc(N3CCCN(C)CC3)nc2cc1OCCOCCN(C)C [ONC0002054, unc0321]
Second: COc1cc2c(NC3CCN(C)CC3)nc(N3CCCN(C)CC3)nc2cc1OCCCN(C)C [ONC0000276, unc0224]
The “% viability” value of the first is lower: 65.32% for the first, 85.54% for the second.

Going from `CNCCc1c[nH]cn1` [ONC0002580, nalphamethylhistaminedihydrochloride] to `CC(C)c1ccc(C(=O)NC(=N)N)cc1S(C)(=O)=O` [ONC0004136, cariporide], the “% viability” value rises from 77.02% to 93.97%.

Going from `O=C(O)CCC(=O)O` [ONC0003714, succinic acid] to `NCC(=O)CCC(=O)O` [ONC0004291, aminolevulinic acid hydrochloride], the “% viability” value falls from 98.68% to 48.43%.

First: NCC(=O)O [ONC0001985, glycine]
Second: CC(=O)N[C@@H](CS)C(=O)O [ONC0000337, acetylcysteine]
The “% viability” value of the first is higher: 104.5% for the first, 67.99% for the second.

Compared with `CC(C)OC(=O)CNC(=O)[C@H](CS)NC(=O)CC[C@H](N)C(=O)O` [ONC0002985, glutathionemonoisopropylester], `CC(C)(S)C(=O)N[C@@H](CS)C(=O)O` [ONC0003276, bucillamine] is lower in “% viability” value: 70.59% for the first, 45.36% for the second.

Going from `CO[C@H]1CC[C@H](N(c2cc(C3=CCCCC3)sc2C(=O)O)C(=O)[C@H]2CC[C@H](C)CC2)CC1` [ONC0000943, vch916] to `C[C@]12CC[C@@H]3c4ccc(O)cc4CC[C@H]3[C@@H]1CC[C@@H]2OC(=O)CCC1CCCC1` [ONC0000738, estradiol cypionate], the “% viability” value rises from 78.62% to 84.11%.

Going from `CC12CCC(C(Br)C1=O)C2(C)C` (centres unmarked) [ONC0003727, 3bromocamphor] to `C[C@]12CC[C@@H]3c4ccc(O)cc4CC[C@H]3[C@@H]1CC[C@@H]2O` [ONC0000707, estradiol], the “% viability” value falls from 127.8% to 85.31%.

Going from `Cc1csc2c(N[C@@H](C)CN3CCN(S(=O)(=O)c4ccc(Cl)c(Cl)c4)CC3)ncnc12` [ONC0001129, lpa2 antagonist 1] to `COc1cc2c(Nc3ccc(NC(=O)c4ccccc4)cc3)ncnc2cc1OCCCN1CCOCC1` [ONC0003607, zm447439], the “% viability” value rises from 45.06% to 145.2%.

First: CC[C@]1(O)C[C@H]2CN(CCc3c([nH]c4ccccc34)[C@@](C(=O)OC)(c3cc4c(cc3OC)N(C)[C@H]3[C@@](O)(C(N)=O)[C@H](O)[C@]5(CC)C=CCN6CC[C@]43[C@@H]65)C2)C1 [ONC0000288, vindesine sulfate]
Second: CC1=NN(c2ccc(C)c(C)c2)C(=O)/C1=N/Nc1cccc(-c2cccc(C(=O)O)c2)c1O [ONC0004936, eltrombopag olamine]
The “% viability” value of the first is higher: 94.86% for the first, 85.22% for the second.

Going from `CCCCC(=O)O[C@H]1CC[C@H]2[C@@H]3CCc4cc(O)ccc4[C@H]3CC[C@]12C` [ONC0000727, estradiol valerate] to `CCCCCCCCCCCCCCCCCC(=O)OCC(O)[C@H]1OC[C@H](O)[C@H]1O` (some centres unmarked) [ONC0002989, sorbitanmonostearate], the “% viability” value rises from 49.76% to 79.74%.

Compared with `[H]/N=C(\N/C(=N/[H])NCCCCCCNC(=N)NC(=N)Nc1ccc(Cl)cc1)Nc1ccc(Cl)cc1` [ONC0000326, chlorhexidine dihydrochloride], `C/C(=N\NC(=N)N)c1cc(NC(=O)CCCCCCCCC(=O)Nc2cc(/C(C)=N/NC(=N)N)cc(/C(C)=N/NC(=N)N)c2)cc(/C(C)=N/NC(=N)N)c1` [ONC0003851, semapimod] is higher in “% viability” value: 77.24% for the first, 78.92% for the second.

Going from `Cc1cccc(NC(=O)N[C@@H]2N=C(c3ccccc3)c3ccccc3N(CC(=O)c3ccccc3C)C2=O)c1` [ONC0005568, ym022] to `Clc1ccccc1C(c1ccccc1)(c1ccccc1)n1ccnc1` [Clotrimazole], the “% viability” value falls from 88.21% to 2.944%.

Going from `C=CC1=C(C)c2cc3[nH]c(cc4nc(cc5[nH]c(cc1n2)c(C)c5CCC(=O)O)C(CCC(=O)O)=C4C)c(C)c3C=C` [ONC0000685, protoporphyrin ix] to `CC1=C(CCC(=O)O)c2cc3[nH]c(cc4nc(cc5[nH]c(cc1n2)c(C)c5C(C)O)C(C)=C4C(C)O)c(C)c3CCC(=O)O` (centres unmarked) [ONC0002122, hematoporphyrin], the “% viability” value falls from 98.29% to 86.42%.

Compared with `C=Cc1c(C)c2cc3nc(c(CC(=O)O)c4[nH]c(cc5nc(cc1[nH]2)C(C)=C5CC)c(C)c4C(=O)O)C(CCC(=O)O)C3C` (centres unmarked) [ONC0000409, chlorophyllin chlorin e6], `N#CC(c1ccccc1)(c1ccccc1)c1ccccc1Cl` [ONC0000177, tram39] is higher in “% viability” value: 49.9% for the first, 89.73% for the second.

For `FC(F)(F)c1ccccc1-n1ccnc1` [ONC0000025, trim], the “% viability” value was 101%.
